Source: PubChem BioAssay
Where “and” joins values, the source holds several entries; their conditions need not be identical. Identical values can stand only once. A number with no mark means an inactive call. Calls of active or inactive are those of the source.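 How the source made its calls, unless noted: active means growth inhibition above 50% at the single 2 µM test dose, taken to imply half-maximal potency below 2 µM; inactive means the rest.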

Experiment: antimalarial activity against Dd2 strain (AID 2302);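 further: 0% = DMSO untreated growth and 100% = chloroquine plus artemisinin killed control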
Details: P. falciparum Dd2 in RBCs, LDH growth readout, 72 h; at 2 µM; active compounds read high

SMILES | growth inhibition
c1ccc(C(OCCC2CCN(Cc3cccc4cccnc34)CC2)c2ccccc2)cc1 | 99% (active)
Cc1ccc(C)c(C=CC(=O)NC2CCC(CN3CCC(c4c[nH]c5ccccc45)CC3)CC2)c1 (stereo not given) | 55% (active) and 80% (active)
Cc1cc(N)nc2ccc(CNCCc3ccccc3Br)cc12 | 77% (active)
Fc1ccc(N(c2nc(-c3cc(F)cc(C(F)(F)F)c3)cs2)C2CCNCC2)cc1 | 10%
CC(Cc1ccc(SC(C)C)cc1)NCC(O)c1cccc(Cl)c1 (stereo not given) | 97% (active)
CC[C@H]1CN2CC[C@@H]1C[C@H]2[C@H](O)c1cc(-c2ccc(F)cc2)nc2ccc(O)cc12 | 99% (active)
CC(=O)Nc1ccc2[nH]cc(C3CCN(CC4CCN(C(=O)/C=C/c5ccc(Cl)c(Cl)c5)CC4)CC3)c2c1 | 41%
COc1ccc(O)c(CN2CCN(c3cc(C)ccc3C)CC2)c1 | 86% (active)
CCN1CC=C(c2c[nH]c3ccccc23)CC1 | 58% (active)
CC[C@H]1CN2CC[C@H]1C[C@H]2[C@H](O)c1cc(/C=C/c2ccc(F)cc2)nc2ccc(OC)cc12 | 99% (active)
O=C(NCc1ccc(S(=O)(=O)N2CCC(CN3CCC(c4c[nH]c5ccccc45)CC3)CC2)s1)c1ccccc1 | 21%
COC(=O)c1ccc(CC(C)NCC(O)c2cccc(Cl)c2Cl)cc1 (stereo not given) | 98% (active)
COCCNCc1cccc(-c2ccc(CN(C(=O)Nc3ccccc3)C3CCN(Cc4ccccc4)CC3)cc2)c1 | 45%
C=Cc1cc(OC)c2c(c1)c(=O)oc1c2cc(OC)c2c(O)ccc([C@H]3O[C@H]([C@@H](C)O)[C@H](O)[C@H]3O)c21 | 41%
c1ccc(C(OCCC2CCN(Cc3cccnc3)CC2)c2ccccc2)cc1 | 98% (active)
N#Cc1ccc(N(CC(=O)NCCc2ccccc2)CC2CC2)c2ccccc12 | 48%
Cc1ccc(C)c(N2CCN(Cc3ccccc3O)CC2)c1 | 90% (active)
CC[C@H]1CN2CC[C@H]1C[C@H]2[C@H](O)c1cc(N2CCCC(CO)C2)nc2ccc(OC)cc12 (stereo not given in full) | 99% (active)
COc1cccc(CN2CCC(CCOC(c3ccccc3)c3ccc(Cl)cc3)CC2)c1O (stereo not given) | 100% (active)
CN1CC=C(c2c[nH]c3ccc(-c4ccccc4)cc23)CC1 | 60% (active)

SMILES | growth inhibition
Cc1csc(NC2=NCCN2)n1 | 1%
CSc1ccc(C[C@@H](C)NC[C@H](O)c2cccc(Cl)c2)cc1 | 96% (active)
O=C(c1cc(C(F)(F)F)cc(C(F)(F)F)c1)N1CC[C@H](CCN2CCC3(CC2)C(=O)NCN3c2ccccc2)C[C@H]1Cc1ccc(Cl)c(Cl)c1 | 77% (active)
CC[C@H]1CN2CC[C@H]1C[C@H]2[C@H](O)c1cc(-c2ccc(SC)cc2)nc2ccc(OC)cc12 | 99% (active)
CC(C)CNCc1cccc(-c2cccc(CN(C(=O)Nc3ccccc3)C3CCN(Cc4ccccc4)CC3)c2)c1 | 89% (active)
Cc1ccc(CC(C)NCC(O)c2cccc(C(F)(F)F)c2)cc1F (stereo not given) | 91% (active)
O=C(Nc1ccc(Oc2ccccc2)cc1)NC1CCC(CN2CCC(c3c[nH]c4ccccc34)CC2)CC1 (stereo not given) | 97% (active)
O=C(/C=C/c1ccc(Cl)c(Cl)c1)N(Cc1ccccc1)C1CCC(CN2CCC(c3c[nH]c4ccccc34)CC2)CC1 (stereo not given) | 59% (active)
CNCCCCCCOc1ccc(CC(C)NCC(O)c2cccc(C(F)(F)F)c2)cc1 (stereo not given) | 79% (active)
CC[C@H]1CN2CC[C@@H]1C[C@@H]2[C@@H](O)c1cc(-c2ccc(F)cc2)nc2ccc(OC)cc12 | 64% (active)
COCCNCc1ccc(-c2ccc(CN(C(=O)NC3CCCCC3)C3CCN(Cc4ccccc4)CC3)cc2)cc1 | 84% (active)
CCCCn1c(C)c(C(=O)OCC)c2cc(OC(C)=O)c(Br)cc21 | 79% (active)
Cn1cc(CN2CCC(CCOC(c3ccccc3)c3ccccc3)CC2)cn1 | 100% (active)
O=C(Cc1cc(=O)oc2cc(O)ccc12)NC1CCC(CN2CCC(c3c[nH]c4ccccc34)CC2)CC1 (stereo not given) | -10%
CC(C)c1ccc(C=CC(=O)NC2CCC(CN3CCC(c4c[nH]c5ccccc45)CC3)CC2)cc1 (stereo not given) | 85% (active)
COc1ccc(CC(C)NCC(O)c2cccc(Br)c2)cc1 (stereo not given) | 93% (active)
C=C[C@H]1CN2CC[C@@H]1C[C@H]2[C@H](O)c1cc(-c2ccc(F)cc2)nc2ccc(OC)cc12 | 98% (active)
CN1CC=C(C=Cc2c[nH]c3ccccc23)CC1 | 64% (active)
CNCC(O)c1cc(Cl)c(Cl)cc1C (stereo not given) | 88% (active)
[O-]c1n[n+](C2CCCCC2)no1 | 82% (active)

Experiment: human hepatoma cell viability loss – ATP luminescence, cytotoxicity control for P. falciparum antimalarial project, primary screen (AID 2303;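 active means inhibition above 50%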;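 further: 0% = DMSO wells and 100% = digitonin-killed cells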)
Details: HepG2 viability, 24-48 h, at 10 µM, active compounds read high

SMILES | inhibition
c1ccc(C(OCCC2CCN(Cc3cccc4cccnc34)CC2)c2ccccc2)cc1 | 9%
Cc1ccc(C)c(C=CC(=O)NC2CCC(CN3CCC(c4c[nH]c5ccccc45)CC3)CC2)c1 (stereo not given) | 38% and 46%
Cc1cc(N)nc2ccc(CNCCc3ccccc3Br)cc12 | 28%
Fc1ccc(N(c2nc(-c3cc(F)cc(C(F)(F)F)c3)cs2)C2CCNCC2)cc1 | 35%
CC(Cc1ccc(SC(C)C)cc1)NCC(O)c1cccc(Cl)c1 (stereo not given) | 5%
CC[C@H]1CN2CC[C@@H]1C[C@H]2[C@H](O)c1cc(-c2ccc(F)cc2)nc2ccc(O)cc12 | 25%
CC(=O)Nc1ccc2[nH]cc(C3CCN(CC4CCN(C(=O)/C=C/c5ccc(Cl)c(Cl)c5)CC4)CC3)c2c1 | 10%
COc1ccc(O)c(CN2CCN(c3cc(C)ccc3C)CC2)c1 | 7%
CCN1CC=C(c2c[nH]c3ccccc23)CC1 | 27%
CC[C@H]1CN2CC[C@H]1C[C@H]2[C@H](O)c1cc(/C=C/c2ccc(F)cc2)nc2ccc(OC)cc12 | 55% (active)
O=C(NCc1ccc(S(=O)(=O)N2CCC(CN3CCC(c4c[nH]c5ccccc45)CC3)CC2)s1)c1ccccc1 | 32%
COC(=O)c1ccc(CC(C)NCC(O)c2cccc(Cl)c2Cl)cc1 (stereo not given) | -1%
COCCNCc1cccc(-c2ccc(CN(C(=O)Nc3ccccc3)C3CCN(Cc4ccccc4)CC3)cc2)c1 | 25%
C=Cc1cc(OC)c2c(c1)c(=O)oc1c2cc(OC)c2c(O)ccc([C@H]3O[C@H]([C@@H](C)O)[C@H](O)[C@H]3O)c21 | 33%
c1ccc(C(OCCC2CCN(Cc3cccnc3)CC2)c2ccccc2)cc1 | 12%
N#Cc1ccc(N(CC(=O)NCCc2ccccc2)CC2CC2)c2ccccc12 | 0%
Cc1ccc(C)c(N2CCN(Cc3ccccc3O)CC2)c1 | 11%
CC[C@H]1CN2CC[C@H]1C[C@H]2[C@H](O)c1cc(N2CCCC(CO)C2)nc2ccc(OC)cc12 (stereo not given in full) | 11%
COc1cccc(CN2CCC(CCOC(c3ccccc3)c3ccc(Cl)cc3)CC2)c1O (stereo not given) | 22%
CN1CC=C(c2c[nH]c3ccc(-c4ccccc4)cc23)CC1 | 14%

SMILES | inhibition
Cc1csc(NC2=NCCN2)n1 | 10%
CSc1ccc(C[C@@H](C)NC[C@H](O)c2cccc(Cl)c2)cc1 | 8%
O=C(c1cc(C(F)(F)F)cc(C(F)(F)F)c1)N1CC[C@H](CCN2CCC3(CC2)C(=O)NCN3c2ccccc2)C[C@H]1Cc1ccc(Cl)c(Cl)c1 | 19%
CC[C@H]1CN2CC[C@H]1C[C@H]2[C@H](O)c1cc(-c2ccc(SC)cc2)nc2ccc(OC)cc12 | 9%
CC(C)CNCc1cccc(-c2cccc(CN(C(=O)Nc3ccccc3)C3CCN(Cc4ccccc4)CC3)c2)c1 | 31%
Cc1ccc(CC(C)NCC(O)c2cccc(C(F)(F)F)c2)cc1F (stereo not given) | 15%
O=C(Nc1ccc(Oc2ccccc2)cc1)NC1CCC(CN2CCC(c3c[nH]c4ccccc34)CC2)CC1 (stereo not given) | 55% (active)
O=C(/C=C/c1ccc(Cl)c(Cl)c1)N(Cc1ccccc1)C1CCC(CN2CCC(c3c[nH]c4ccccc34)CC2)CC1 (stereo not given) | 37%
CNCCCCCCOc1ccc(CC(C)NCC(O)c2cccc(C(F)(F)F)c2)cc1 (stereo not given) | 99% (active)
CC[C@H]1CN2CC[C@@H]1C[C@@H]2[C@@H](O)c1cc(-c2ccc(F)cc2)nc2ccc(OC)cc12 | 18%
COCCNCc1ccc(-c2ccc(CN(C(=O)NC3CCCCC3)C3CCN(Cc4ccccc4)CC3)cc2)cc1 | 29%
CCCCn1c(C)c(C(=O)OCC)c2cc(OC(C)=O)c(Br)cc21 | -8%
Cn1cc(CN2CCC(CCOC(c3ccccc3)c3ccccc3)CC2)cn1 | 27%
O=C(Cc1cc(=O)oc2cc(O)ccc12)NC1CCC(CN2CCC(c3c[nH]c4ccccc34)CC2)CC1 (stereo not given) | 5%
CC(C)c1ccc(C=CC(=O)NC2CCC(CN3CCC(c4c[nH]c5ccccc45)CC3)CC2)cc1 (stereo not given) | 50% (active)
COc1ccc(CC(C)NCC(O)c2cccc(Br)c2)cc1 (stereo not given) | 10%
C=C[C@H]1CN2CC[C@@H]1C[C@H]2[C@H](O)c1cc(-c2ccc(F)cc2)nc2ccc(OC)cc12 | 5%
CN1CC=C(C=Cc2c[nH]c3ccccc23)CC1 | 14%
CNCC(O)c1cc(Cl)c(Cl)cc1C (stereo not given) | 0%
[O-]c1n[n+](C2CCCCC2)no1 | -13%
